# High-throughput results as filed in PubChem.
# OTUD3 block: inhibitors of human OTUD3 deubiquitinase | purified OTUD3, Ub-rhodamine fluorescence, 2 h | inhibition, % at 25 µM | actives 0.7% (n = 47,000)
# USP28 block: inhibitors of human USP28 deubiquitinase; inhibition, % at 25 µM; Ubiquitin carboxyl-terminal hydrolase 28 (Homo sapiens), Q96RU2; actives 3% (n = 47,000); purified USP28, Ub-rhodamine cleavage fluorescence, 30 min
# The depositor's hits bear a star; . = not tested or not shown. Compounds with a hit are over-represented: about 3.4% of the library has one in this group of screens. No stated cut-off is given here; in the data, active means inhibition above about 30%; inactive means the rest.
SMILES,OTUD3 block,USP28 block
Cc1ccc(-c2ccc(N3CCOCC3)nn2)cc1S(=O)(=O)N1CCOCC1,-8.8,-6.5
COc1cc2c(C#N)c(N3CCCC3)nc3c2c(n1)NC(C)(c1ccc(-c2ccccc2)cc1)N3 (stereo unspecified),-47.0,0.6
Cn1c2ccccc2c2ncn(Cc3ccc(F)cc3)c(=O)c21,14.2,32.0*
CC(=O)N1[C@@H](CNS(=O)(=O)c2ccc(F)cc2)C[C@@]2(C)[C@@H](O)CCCC[C@@H]12,5.7,1.2
COc1ccc(C)cc1S(=O)(=O)N1C[C@@H](c2ccccc2)[C@H](c2ccn[nH]2)C1,-0.1,3.2
CC1CS(=O)(=O)N(c2ccc(S(=O)(=O)Nc3ccccc3Cl)cc2)C1=O (stereo unspecified),8.5,-0.2
CCn1c(CNc2ccc(C)cc2)nnc1SCC(=O)Nc1ccccc1F,6.2,28.4
O=C(Cc1ccccc1F)N1CCC2(CC1)CC1(CO2)Nc2ccccc2-n2cccc21 (stereo unspecified),1.8,1.2
O=C1NC2(CCN(C(=O)Cc3ccccc3)CC2)N=C1c1ccc(Cl)cc1,-7.8,-13.7
COc1ccc(NC(=O)Cn2c(=O)n(-c3ccc(Cl)c(Cl)c3)c(=O)c3c4c(sc32)CCCC4)c(OC)c1,10.7,6.1
COc1ccc(-c2cc3nc([C@H](C)NC(=O)Cc4ccccc4C)nn3cn2)cc1,46.7*,19.6
c1ccc(Cn2c(CNc3cccc4ccccc34)nc3ccccc32)cc1,-21.0,-5.8
Cc1cccc(N2CCN(CCNC(=O)c3cc4c(s3)CS(=O)(=O)C4)CC2)c1C,-11.2,39.6*
O=C(Nc1ccc(F)c(Cl)c1)c1ccc(N2CCCCS2(=O)=O)cc1Cl,-9.3,52.0*
Cc1cc2nc(/C=C/c3ccccc3)n(Cc3cccc(F)c3)c2cc1C,2.0,50.9*
CS(=O)(=O)N1CCCc2cc(C(=O)Nc3ccc4c(c3)OCO4)ccc21,14.3,85.1*
O=C(COC(=O)CC1CCCCC1)Nc1cccc(S(=O)(=O)N2CCCCC2)c1,19.9,20.1
CC(=O)c1cccc(NC(=O)Cn2c(=O)nc(N3CCC(C)CC3)c3ccccc32)c1,-9.0,-8.6
CC(C)c1ccc(N2CCN(CC3CCCCC3)C2=O)cc1,0.0,1.1
Cc1ccc(-c2nc(NC(=O)COc3ccc(Cl)cc3)no2)cc1,-1.1,89.1*
Cc1c(C2CCCN(C(=O)c3ccn(C)n3)C2)n2c(nc1=O)CCC2 (stereo unspecified),25.5,5.4
CC1CCN(C(=O)COc2ccc(NC(=O)C3CC3)cn2)CC1,1.9,-4.7
CO/C1=C\C(C)=C/[C@@H](C)[C@@H](O)[C@@H](C)C/C(C)=C/C=C/[C@H](OC)[C@@H]([C@@H](C)[C@@H](O)[C@H](C)[C@@]2(O)C[C@@H](OC(=O)/C=C/C(N)=O)[C@H](C)[C@@H](C(C)C)O2)OC1=O,21.9,23.5
O=C(COC(=O)c1ccc2c(=O)n3c(nc2c1)CCCCC3)NC12CC3CC(CC(C3)C1)C2,8.9,4.2
CCCCn1cnc2c3cc(F)ccc3n(C)c2c1=O,0.3,22.5
SMILES,OTUD3 block,USP28 block
CC(NC(=O)c1ccc2cn[nH]c2c1)c1ccccc1 (stereo unspecified),-9.8,-0.5
Cc1cccc(NC(=O)C2CCN(C(=O)c3cc(-c4ccncc4)n[nH]3)CC2)c1,-5.1,0.5
C[C@@H](NC(=O)c1ccc2c(c1)OCCO2)c1nc2cc(-c3ccccc3F)ncn2n1,42.6*,47.0*
CCn1c(CNc2ccc(C)cc2)nnc1SCC(=O)Nc1ccc(C(=O)OC)cc1,1.6,42.4*
CCc1ccc(C2CN3C(=O)N(c4ccccc4C)C(=O)[C@]3(C)c3[nH]c4ccccc4c32)cc1 (stereo partly specified),-0.2,0.9
COc1ccc2c(c1)CCc1c-2n[nH]c1C(=O)Nc1cc(C)on1,17.5,34.1*
Cc1oc(C2CC2)cc1C(=O)N1CCC2(CC1)CC1(CO2)Nc2ccccc2-n2cccc21 (stereo unspecified),2.0,16.7
Nc1c(-c2ccc3c(c2)OCO3)nc2ccccn12,0.5,.
Cc1cccc(NC(=O)c2ccn(COc3ccc(F)cc3F)n2)c1C,5.4,51.1*
Cc1ccc(Nc2nc(C(=O)NCc3ccc4c(c3)OCO4)cc3occc23)cc1Cl,0.2,-14.1
Cc1cccc(Cn2cnc3c(nnn3Cc3ccccc3F)c2=O)c1,25.3,30.1*
Cc1nc(SCC(=O)Nc2ccc(S(N)(=O)=O)cc2)c2cnn(-c3ccccc3)c2n1,-30.3,-34.0
CC(=O)Nc1ccc(S(=O)(=O)N2CCC(CC(=O)NCc3ccc(F)cc3)CC2)cc1,13.2,4.6
CCCCc1nc2sc3c(SCC(N)=O)ncnc3c2c2c1CCC2,12.0,36.3*
Cc1ccc(-n2nnc(C(=O)O)c2-c2ccccn2)cc1,-11.2,-15.8
Cc1ccc2[nH]c(=O)c(CN(Cc3cccnc3)C(=O)c3cccc(Cl)c3)cc2c1,24.7,7.2
O=C(Nc1ccccc1)c1ccc(N2CCCC2)c([N+](=O)[O-])c1,-0.1,15.2
CCC(=O)Nc1nc2cc(NC(=O)c3ccccc3C)ccc2s1,3.7,7.0
O=C(CCCCn1c(=O)c2ccccc2n(CC(=O)NCCC2=CCCCC2)c1=O)NCc1ccco1,7.8,-3.1
Cc1c(C)n(C)c2ccc(C(=O)NC3CCN(Cc4ccccc4)CC3)cc12,-8.5,35.2*
CC(C)c1ccc(N2CCN(Cc3ccc(F)cc3F)C2=O)cc1,-2.6,21.1
Cc1cccc(NC(=O)CCc2nnc3c(=O)n(-c4cccc(F)c4)ccn23)c1,5.6,4.1
O=C(NCC[C@@]12CCCC[C@@H]1c1c([nH]c(=O)[nH]c1=O)O2)c1ccccn1,4.0,3.1
CN(C)c1nc(NCc2ccccc2)nc(Oc2ccc(=O)[nH]n2)n1,9.5,32.7*
CC1=C(C(=O)c2ccc(Cl)cc2)C(c2ccc(C(C)C)cc2)NC(=O)N1 (stereo unspecified),-20.4,-0.1
SMILES,OTUD3 block,USP28 block
Cc1ccc2nc(-c3cc4ccc(C)c(C)c4[nH]c3=O)c(NC3CCCC3)n2c1,-8.1,-2.3
COc1ccc2[nH]c3c(=O)n(Cc4cccnc4)cnc3c2c1,-1.2,8.9
COc1ccc(Sc2nnc(C)c3nnn(Cc4ccc(F)cc4)c23)cc1,23.0,17.0
Cn1ccc2c(cc(C(=O)NCCC3=CCCCC3)n2C)c1=O,15.5,55.3*
CCCCC/C=C/C=C/C=C/c1c(O)ccc(O)c1C=O,6.5,1.3
COc1cc(C)c2c(=O)c3c(oc2c1)C(=O)c1c(O)c(OC)cc(O)c1C3=O,33.0*,34.9*
O=c1cc(CNc2ccc(Br)cc2)nc2nc(-c3ccccc3)[nH]n12,36.0*,41.5*
COc1ccccc1NS(=O)(=O)c1cccc(C(=O)OCC(=O)NCc2ccc(Cl)cc2)c1,23.6,16.0
Cc1nc2sc(C(=O)Nc3cccc4cccnc34)c(N)c2c(C)c1Cl,-5.6,-8.3
COc1cccc(OC(=O)c2cn(C)c(=O)c3ccccc23)c1,-0.1,-1.9
CCCCc1nc2sc3c(NCc4ccccn4)ncnc3c2c2c1CCC2,-3.7,43.1*
O=C(Nc1cccc(Cl)c1)c1cc(-c2cccnc2)n[nH]1,1.2,55.0*
COc1cccc(CC(=O)N2CCc3cc(-c4noc(C)n4)ccc32)c1,0.8,18.6
O=C(N1CC(O)C1)C1(Cc2cccc(-c3ccc(F)c(F)c3)c2)CCOCC1,-0.6,5.1
CC(=O)N1CCN(C(=O)CCC2CCCN(c3cc(NC4CC4)ncn3)C2)CC1 (stereo unspecified),-11.4,-23.0
Nc1ncnc2sc(Nc3ccc([N+](=O)[O-])cc3)nc12,10.2,32.7*
COc1ccc(NC(=O)CC(C)CC(=O)Nc2ccc(C(C)C)cc2)c(OC)c1 (stereo unspecified),14.1,1.6
Cc1ccccc1C(=O)NCCn1cc(SCC(=O)Nc2ccc3c(c2)OCCO3)c2ccccc21,44.4*,56.5*
Cc1ccc(NC(=O)c2ccc3c(=O)n4c(nc3c2)CCCCC4)cc1S(=O)(=O)N1CCOCC1,3.7,.
